Bioassay records as filed in PubChem.
mHTT-CaM PPI inh: disrupts binding of mutant huntingtin to calmodulin; AlphaScreen His-mHTT/GST-CaM binding, luminescence; inhibition, % at 15 µM; 3.6% of 190,000 active; AID 1671202;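 also: 0% = both proteins with DMSO and 100% = one protein alone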
Pf apPOL inh: Pf-apPOL DNA polymerase inhibition; Recombinant Pf-apPOL, molecular beacon fluorescence, 1.5 h; inhibition, % at 10 µM; 0.25% of 210,000 active; AID 1794808
* = called active by the depositor; i = inactive; . = not tested or not shown. This excerpt belongs to a sample that is enriched for hits. Rule as the data show it: active = inhibition above about 50%; inactive = the rest.

SMILES	mHTT-CaM PPI inh	Pf apPOL inh
CC1(C)CC(=O)C2=C(C1)N=C1c3ccccc3C(=O)C1C2c1cccc(Br)c1 (centres undefined)	61.0*	-2.7
COc1cn2c(cc1=O)C(=O)N(CCNC(=O)C1c3ccccc3Oc3ccccc31)CC2	-11.8	2.1
Cc1ccc(NC(=O)Cn2nc(N3CCSCC3)c3ccccc3c2=O)cc1	-7.0	0.8
C(=C1CCCC2C(c3ccccc3)C3=C(CCCC3)OC12N1CCCC1)c1ccccc1 (centres undefined)	.	-1.7
CCN(C)C(=O)c1cc(-c2cccc(OC)c2)n(CC)n1	-3.5	-8.1
CNc1cc(Nc2ccc(C)cc2)c2c3c(onc13)-c1ccccc1C2=O	95.0*	1.9
CNc1nccc(N2CCC(CC(=O)NCc3ccc(OC)c(OC)c3)CC2)n1	17.4	-2.0
COc1ccccc1C1NC(=O)NC(C)=C1C(=O)Nc1ccc(F)c(F)c1 (centres undefined)	6.0	0.3
C=CCn1c(SCC(=O)Nc2sc3c(c2C(=O)O)CCCC3)nnc1-c1cccnc1	41.0	4.2
COc1ccc(-c2nnc(-c3cc4cc(OC)ccc4oc3=O)o2)cc1	26.0	3.2
COC(=O)c1ccc(C=C2Oc3c(ccc(O)c3CN3CCCC3)C2=O)cc1	12.7	-5.7
CCOc1cccc(/C=C/c2ccc3cccc(O)c3n2)c1OC	47.6	1.1
CCc1ccccc1NC(=O)c1cc(OC)c(OC)c(OC)c1	-0.9	4.2
COc1cc(C(=O)O/N=C2/C=C(C(C)C)C(=O)C=C2C)cc(OC)c1OC	i	-3.8
COc1ccc(OC)c(-c2cc3ccc(OC(=O)c4cc(OC)c(OC)c(OC)c4)cc3oc2=O)c1	1.8	-4.8
COc1cccc(CN2CC(C(=O)N3CCCC3)CC2=O)c1 (centres undefined)	5.2	-12.0
COc1cccc(NC(=O)C2CCN(c3nccc(C)n3)CC2)c1	-5.5	-1.5
Cc1[nH]nc(-c2ccc(O)c(O)c2O)c1Oc1ccccc1	97.3*	-6.3
CC(=O)C1=C(C)NC(SCC(=O)c2ccccc2)=C(C#N)C1c1ccccc1Cl (centres undefined)	-57.2	-2.7
Cc1nnc(N2C(=O)C(O)=C(C(=O)c3cccs3)C2c2ccccc2F)s1 (centres undefined)	31.4	-7.9
COc1ccc(Nc2nc(-c3cccc([N+](=O)[O-])c3)cs2)cc1	84.0*	2.0
CCC(C)NC(=O)CCS(=O)(=O)Cc1cccc(Cl)c1 (centres undefined)	-7.0	-13.3
O=[N+]([O-])C(=C1SCCS1)C(=C(Cl)Cl)N1CCCCC1	70.0*	3.1
CCOc1ccccc1C(=O)N1CCCN(c2ncccc2-c2nc(C(C)C)no2)CC1	3.6	6.6
CC1CCCCC1NC(=O)Nc1cn(C)c2ccccc12 (centres undefined)	-10.3	-0.9
SMILES	mHTT-CaM PPI inh	Pf apPOL inh
COc1ccc2c(c1)C(C)(C)C1(C=Cc3cc([N+](=O)[O-])ccc3O1)N2C (centres undefined)	70.0*	-2.1
O=C1c2ccccc2-c2onc3ccc(Cl)c1c23	30.5	-3.5
O=S(=O)(NCCc1c[nH]c2ncccc12)c1ccccc1Br	2.4	3.3
Oc1ccc(Br)cc1/C=N/n1cnnc1	i	.
O=C1OC(c2ccc(Cl)cc2)=N/C1=C\c1ccco1	-4.0	-4.7
COCCCNC(=O)c1cccc(Cl)c1	-7.7	1.1
O=S(=O)(c1cccc(C(F)(F)F)c1)N1CCC(CN2CCCCCC2)CC1	98.5*	-0.9
O=C1NCCN(Cc2ccccc2)C1=O	-1.3	-6.3
Cc1ccc(NCCNC(=O)c2c[nH]c3ccccc23)nn1	-11.2	-13.6
O=C1CC(c2cccs2)CC2=C1C(c1coc3ccccc3c1=O)Nc1ccccc1N2 (centres undefined)	54.0*	-3.8
Cc1nc(-c2cccc(NC(=O)c3cccc([N+](=O)[O-])c3)c2)cs1	6.8	-3.7
O=C(Nc1cccc(-c2ccc(N3CCOCC3)nn2)c1)c1ccc2nsnc2c1	-5.7	2.0
CC(=O)Nc1ccc2c(c1)C1C=CCC1C(c1ccccc1F)N2 (centres undefined)	72.8*	-0.7
CC(=O)N(C1=C(NC2CCCCC2)C(=O)c2ccccc2C1=O)c1ccc(F)c(F)c1	48.2	-6.4
CCOc1ccccc1NC(=O)C(=O)Nc1ccc([N+](=O)[O-])cc1	-4.8	-6.5
CC1CCN(S(=O)(=O)c2ccc(F)c(C(=O)Nc3cccc(Cl)c3)c2)CC1	-2.0	-4.2
CCC(=O)N1CCc2sc(C(=O)N3CCN(c4cccc(Cl)c4)CC3)cc2C1	17.2	1.9
CCn1c2ccccc2c2cc(C(C)=O)ccc21	-13.6	-6.2
Clc1ccc(-c2cnc3n2CCC3)cc1Cl	89.0*	-4.9
O=C(Nc1nc2n(n1)C(c1ccccc1)C=C(c1ccccc1)N2)c1ccccc1 (centres undefined)	59.0*	0.3
CC(=O)c1ccc(N2CC(C)OC(C)C2)c([N+](=O)[O-])c1 (centres undefined)	.	-8.2
O=C(NC(Nc1cccc2cccnc12)C(Cl)(Cl)Cl)c1ccc(Br)cc1 (centres undefined)	3.0	-10.5
Cc1cccc(CN2CCCn3nc(C(=O)Nc4ccc(F)cc4C)cc3C2=O)c1	5.7	74.0*
Cc1nc(Nc2ccccn2)sc1C(=O)N1CCN(c2ccccc2F)CC1	59.2*	-7.7
O=C(COc1ccc(F)cc1)N1CCCC(c2ccnc(-c3ccccc3)n2)C1 (centres undefined)	72.8*	-0.8
SMILES	mHTT-CaM PPI inh	Pf apPOL inh
COc1ccccc1Oc1coc2cc(OCc3ccc([N+](=O)[O-])cc3)ccc2c1=O	-3.2	-6.7
CCOC(=O)CCC(=O)Nc1c(C(=O)Nc2ccc(F)c(F)c2)oc2ccccc12	-2.0	2.2
CN(C)c1ccc(C(=O)N2CCC(c3cnn(-c4ccc(F)cc4)c3)CC2)cc1	4.2	-0.9
O=C(c1ccccc1F)N1CCC2(CC1)NC(=O)N(Cc1ccccc1)C2=O	-1.4	-1.7
O=[N+]([O-])c1cc(NC2OCC(O)C(O)C2O)ccc1S(=O)(=O)O (centres undefined)	-5.0	61.8*
Cc1ccc(C(=O)N2CCC3(CC2)NC(=O)c2cc(F)ccc2N3C)c(C)c1	55.5*	-0.2
COc1ccc(OCC2CN(C(=O)c3ccc(C)cc3)CCO2)cc1 (centres undefined)	1.3	-1.4
CC(=O)N1CCC(n2c(C)nc(C(=O)N3CCN(Cc4ccc(C)cc4)CC3)c2C)CC1	-0.7	-0.2
CCCn1c(=O)cc(C)c2ccc(OCC(=O)N3CCCCC3)cc21	1.9	-4.1
COc1ccccc1CNC(=O)CN(c1cc(C(F)(F)F)ccc1Cl)S(C)(=O)=O	-2.0	-0.5
COc1cccc(C2C3=C(Nc4ncnn42)c2ccccc2OC3c2ccccc2Cl)c1 (centres undefined)	58.0*	-8.3
CC(C)c1ccc(NC(=O)C2CCN(c3cc(=O)n(C)c(=O)n3C)CC2)cc1	35.2	-0.7
CC(=O)Nc1ccccc1NC(=O)Cc1ccc(Cl)cc1	-1.3	94.8*
CN1CCN(c2ccc([N+](=O)[O-])c(Sc3cccc4cccnc34)c2)CC1	35.4	-1.3
CC1(C)OC(=O)C(=Cc2ccc(-c3ccccc3[N+](=O)[O-])o2)C(=O)O1	1.0	5.2
CCOc1cccc(CNc2ccc(F)c(Cl)c2)c1O	62.6*	1.1
C[C@@]12CCC=C[C@H]1[C@H](c1ccc(C(F)(F)F)cc1)N(Cc1ccccc1)C2=O	82.8*	-2.3
O=C(O)CCC(=O)N1N=C(c2ccc([N+](=O)[O-])cc2)CC1c1ccc(Br)cc1 (centres undefined)	21.0	0.1
Cc1nn(CCCC(=O)Nc2cc(Oc3ccccc3)cc([N+](=O)[O-])c2)c(C)c1[N+](=O)[O-]	96.0*	-2.1
COc1cccc(N(C(C)=O)C2=C(NC3CCCCC3)C(=O)c3ccccc3C2=O)c1	62.2*	6.2
CCc1ccc(C2C(C#N)=C(SCC(=O)c3cccc([N+](=O)[O-])c3)NC(C)=C2C(C)=O)cc1 (centres undefined)	45.4	-3.4
CCN1c2cc(Cl)ccc2C(=O)NC12CCN(C(=O)Nc1ccc(OC)cc1)CC2	23.1	-7.9
